Where a name gives a salt, the structure may show the parent alone.
system: HeLa MZ; assay: LBPA endosome anti-LBPA integrated intensity (sum per cell), Z-score; higher = more LBPA staining; conditions: compound concentration in added solution (µM; 5 µl added to 20 µl cells): 10; 18 h
Summary of the method: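 Each value is a Z-score normalised in AcuityXpress from per-cell integrated LBPA or filipin intensity, taken over the whole cell or within LBPA endosomes. Duplicate 384-well imaging plates held 5 µl of 10 µM compound solution, onto which 3,500 HeLa MZ or A431 cells in 20 µl were seeded per well. After 18 h the cells were fixed in 4% PFA, stained with 6C4 anti-LBPA antibody, filipin, propidium iodide and CellTracker green, imaged four times per well at 20× and segmented in MetaXpress.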

Structure (SMILES) | LBPA endosome anti-LBPA integrated intensity (z-score)
CC(=O)Oc1cc(C(F)(F)F)ccc1C(=O)O [Triflusal] | -0.553
O=C(CCCN1CCC(O)(c2ccc(Br)cc2)CC1)c1ccc(F)cc1 [Bromperidol] | 2.09
CCOc1ccccc1OCC1CNCCO1 (configuration not stated) [Viloxazine hydrochloride] | 0.639
N=C(N)NC(=N)NCCc1ccccc1 [Phenformin hydrochloride] | 0.0471
N=C(N)NC(=O)Cc1c(Cl)cccc1Cl [Guanfacine hydrochloride] | 0.0887
N[C@@H](Cc1cc(I)c(Oc2ccc(O)c(I)c2)c(I)c1)C(=O)O [Liothyronine] | 0.00578
Cc1onc(-c2c(Cl)cccc2Cl)c1C(=O)N[C@@H]1C(=O)N2[C@@H]1SC(C)(C)[C@@H]2C(=O)O [Dicloxacillin sodium salt hydrate] | -0.38
CCCC(=O)Nc1ncnc2c1ncn2[C@@H]1O[C@@H]2COP(=O)(O)O[C@H]2[C@H]1OC(=O)CCC [Bucladesine sodium salt] | -0.34
c1ccc2c(CC3=NCCN3)cccc2c1 [Naphazoline hydrochloride] | 0.993
NC(=O)c1cc[n+](CC2=C(C(=O)[O-])N3C(=O)[C@@H](NC(=O)[C@@H](c4ccccc4)S(=O)(=O)O)[C@H]3SC2)cc1 [Cefsulodin sodium salt] | -0.634
CCN[C@H]1C[C@H](C)S(=O)(=O)c2sc(S(N)(=O)=O)cc21 [Dorzolamide hydrochloride] | -0.633
CN(C)CCOc1ccc(/C(=C(/CCCl)c2ccccc2)c2ccccc2)cc1 [Toremifene] | 0.267
CN(C)C(=O)C(CCN1CCC(O)(c2ccc(Cl)cc2)CC1)(c1ccccc1)c1ccccc1 [Loperamide hydrochloride] | 1.35
CCn1cc(C(=O)O)c(=O)c2cc(F)c(N3CCN(C)CC3)cc21 [Pefloxacine] | -0.713
Cc1ccc2c(c1)c1c3n2CCNC3CCC1 (configuration not stated) [Pirlindole mesylate] | 0.024
CCS(=O)(=O)CCn1c([N+](=O)[O-])cnc1C [Tinidazole] | -0.148

Structure (SMILES) | LBPA endosome anti-LBPA integrated intensity (z-score)
Cc1ccc(Cl)c(Nc2ccccc2C(=O)O)c1Cl [Meclofenamic acid sodium salt monohydrate] | -0.676
CN1CCCN=C1/C=C/c1cccs1 [Pyrantel tartrate] | -0.181
CC(C)NCC(O)c1ccc(O)c(O)c1 (single isomer, unassigned; (-)) [(-)-Isoproterenol hydrochloride] | -0.052
CCCCN(CCCC)CCC(O)c1cc2c(Cl)cc(Cl)cc2c2cc(C(F)(F)F)ccc12 (configuration not stated) [Halofantrine hydrochloride] | -0.119
C#Cc1cccc(Nc2ncnc3cc(OCCOC)c(OCCOC)cc23)c1 [Erlotinib] | 2.03
CN1CCN(C(c2ccccc2)c2ccc(Cl)cc2)CC1 (configuration not stated) [Chlorcyclizine hydrochloride] | 0.74
CC(C)[C@H](N)C(=O)OCCOCn1cnc2c(=O)nc(N)[nH]c21 [Valacyclovir hydrochloride] | 0.0601
CN[C@H](CC(C)C)C(=O)N[C@H]1C(=O)N[C@@H](CC(N)=O)C(=O)N[C@H]2C(=O)N[C@H]3C(=O)N[C@H](C(=O)N[C@H](C(=O)O)c4cc(O)cc(O)c4-c4cc3ccc4O)[C@H](O)c3ccc(c(Cl)c3)Oc3cc2cc(c3O[C@@H]2O[C@H](CO)[C@@H](O)[C@H](O)[C@H]2O[C@H]2C[C@](C)(N)[C@H](O)[C@H](C)O2)Oc2ccc(cc2Cl)[C@H]1O [Vancomycin hydrochloride] | -0.0824
Nc1ccc(S(=O)(=O)NC(=O)c2ccccc2)cc1 [Sulfabenzamide] | -1.38
Nc1ccc(S(=O)(=O)Nc2ccc(Cl)nn2)cc1 [Sulfachloropyridazine] | -0.899
CCN(CC)CCOC(=O)C(c1ccccc1)C1CCCCC1 (configuration not stated) [Drofenine hydrochloride] | 2.6
N=C(N)NCCN1CCCCCCC1 [Guanethidine sulfate] | -1.05
Cc1cc(-n2c(=O)[nH]c(=O)n(C)c2=O)ccc1Oc1ccc(SC(F)(F)F)cc1 [Toltrazuril] | 0.612
CN(C)CCC=C1c2ccccc2COc2ccccc21 [Doxepin hydrochloride] | 1.22
CN1CCCCC1CCN1c2ccccc2Sc2ccc([S+](C)[O-])cc21 (configuration not stated) [Mesoridazine besylate] | 2.18
CN1CCC(=C2c3ccccc3C=Cc3ccccc32)CC1 [Cyproheptadine hydrochloride] | 0.629

From the supplement of paper PMC6607015
